Results published in PubChem BioAssay (NCI).
The panel holds about 83,000 compounds, 20% with a hit somewhere; the sample as a whole holds those more often.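 Activity criterion: percent growth below 10, measured after cells in 96-well plates were exposed to a single compound concentration for 48 hours.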 Activity calls are given as the source filed them.

Experiments:
Experiment in all cases: NCI-60 one-dose screen, 48 h (100 = growth as untreated, 0 = no growth, -100 = all killed)
[1] = system: DU-145 prostate; details: 10 µM unless noted
[2] = system: K-562 leukemia; details: 10 µM unless noted
[3] = system: MALME-3M melanoma; details: 10 µM unless noted
[4] = system: MDA-MB-231 breast; details: 10 µM unless noted
[5] = system: RXF 393 renal; details: 10 µM unless noted
[6] = system: SF-268 CNS; details: 10 µM unless noted
[7] = system: SF-295 CNS; details: 10 µM unless noted
[8] = system: SF-539 CNS; details: 10 µM unless noted
[9] = system: UACC-257 melanoma; details: 10 µM unless noted
[10] = system: M14 melanoma; details: 10 µM unless noted
[11] = system: HCT-15 colon; details: 10 µM unless noted
[12] = system: HT29 colon; details: 10 µM unless noted
[13] = system: SNB-75 CNS; details: 10 µM unless noted
[14] = system: SNB-19 CNS; details: 10 µM unless noted
[15] = system: U251 CNS; details: 10 µM unless noted
[16] = system: PC-3 prostate; details: 10 µM unless noted
[17] = system: SK-MEL-5 melanoma; details: 10 µM unless noted
[18] = system: UACC-62 melanoma; details: 10 µM unless noted
[19] = system: LOX IMVI melanoma; details: 10 µM
[20] = system: SK-MEL-28 melanoma; details: 10 µM unless noted

Measured: growth

COc1ccc2c(c1)c(CC(=O)O)c(C)n2C(=O)c1ccc(Cl)cc1
inactive: [1] 107% | [2] 73.5% | [3] 85.1% | [4] 102% | [5] 109% | [6] 109% | [7] 68.6% | [8] 114% | [9] 109% | [10] 95.7% | [11] 104% | [12] 111% | [13] 84.7% | [14] 110% | [15] 90.3% | [16] 104% | [17] 93.6% | [18] 95.5% | [19] 90.9% | [20] 97.3%

c1ccc(C2NCCNC2c2ccccc2)cc1 (stereo not given)
inactive: [1] 104% | [2] 105% | [3] 111% | [4] 98.4% | [5] 120% | [6] 101% | [7] 104% | [8] 98.7% | [9] 99.6% | [10] 102% | [11] 102% | [12] 101% | [13] 87.5% | [14] 102% | [15] 107% | [16] 98.6% | [17] 104% | [18] 102% | [19] 99.1% | [20] 111%

O=C(c1ccccc1)C(Br)C(Br)c1ccccc1 (stereo not given)
inactive: [1] 94.7% | [4] 112% | [5] 33.6% | [6] 102% | [7] 82.4% | [8] 108% | [9] 17.3% | [11] 86% | [13] 96.9% | [14] 102% | [15] 68.6% | [16] 55.3% | [17] 107% | [18] 108% | [20] 111%
active: [2] 6.6% | [3] -3.62% | [10] 2.17% | [12] -52.9% | [19] -55.3%

CN1CCC(CN2c3ccccc3Sc3ccccc32)C1 (stereo not given)
inactive: [1] 92.4% | [2] 38% | [3] 79.8% | [4] 59.5% | [5] 91.4% | [6] 89.2% | [7] 95.7% | [8] 86.3% | [9] 88.6% | [10] 73.6% | [11] 83.9% | [12] 45.8% | [13] 57.7% | [14] 98.1% | [15] 91.1% | [16] 63.6% | [17] 76.6% | [18] 90.4% | [19] 76.5%

O=C(O)c1cc2c(s1)C(=O)c1sccc1C2=O
inactive: [4] 75% | [5] 34.2% | [6] 45.2% | [7] 57.4% | [9] 48.3% | [12] 65.8% | [15] 30.4% | [16] 56.5% | [18] 51%
active: [1] -100% | [2] -1.53% | [3] -98.9% | [8] -66.1% | [10] -96.3% | [11] -59.3% | [13] -91.6% | [14] -2.34% | [17] -100% | [19] -72.5%

COC(=O)C(=[N+]=[N-])C(=O)c1ccc([N+](=O)[O-])o1
inactive: [1] 104% | [2] 81.6% | [3] 25.4% | [4] 97.6% | [5] 81.3% | [6] 92.4% | [7] 108% | [8] 104% | [9] 61.5% | [10] 89.6% | [11] 10.5% | [12] 61.5% | [13] 103% | [14] 92.9% | [15] 88.7% | [16] 74% | [17] 93.6% | [18] 74% | [19] 78.9% | [20] 109%

NC(=Nc1nc(-c2ccccn2)cc2ccccc12)c1ccccn1
active: [1] 1.76% | [2] -22.8% | [5] 1.1% | [8] -18.6% | [9] -4.44% | [10] -55% | [17] -79.4% | [18] 3.59% | [19] -5.24%
inactive: [3] 19% | [4] 47.8% | [6] 13.1% | [7] 17.9% | [11] 21.5% | [12] 13.6% | [13] 41% | [14] 22.5% | [15] 10.3% | [16] 20.6%

CC(C)(C)c1ccc(CCO)cc1
inactive: [1] 114% | [2] 91.3% | [3] 82.5% | [4] 102% | [5] 117% | [6] 104% | [7] 88.7% | [8] 88.6% | [9] 97.2% | [10] 104% | [11] 109% | [12] 110% | [13] 96.7% | [14] 95.7% | [15] 103% | [16] 99.8% | [17] 95.6% | [18] 89.5% | [19] 99.5% | [20] 121%

O=C1C=CC(=O)N1c1cc(Cl)c(Cl)cc1Cl
inactive: [1] 109% | [2] 93.9% | [3] 96.6% | [4] 120% | [5] 106% | [6] 102% | [7] 97.5% | [8] 109% | [9] 101% | [10] 103% | [11] 113% | [12] 101% | [13] 82.1% | [14] 108% | [15] 101% | [16] 100% | [17] 111% | [18] 105% | [19] 97.9% | [20] 107%

CCN(CC)CC(O)CNc1ccc(NCC2CO2)c2c1C(=O)c1ccccc1C2=O (stereo not given)
active: [1] -19.1% | [2] -25.6% | [3] -44.4% | [4] -2.98% | [5] 4.29% | [6] -7.61% | [8] -39.4% | [9] -2.17% | [10] -63.1% | [11] -38.1% | [12] -42.9% | [13] -66% | [14] 3.77% | [15] -51.8% | [16] -28.4% | [17] -89.8% | [18] -73.5% | [19] -54.1%
inactive: [7] 20.4%

CC/C(=C(/CC)c1ccc(O)cc1)c1ccc(O)cc1
inactive: [1] 84.1% | [2] 27.5% | [3] 54.5% | [4] 58.7% | [5] 65.1% | [6] 63.9% | [7] 43.9% | [8] 68.3% | [9] 68.9% | [10] 43.9% | [11] 47.2% | [12] 71.5% | [13] 51.8% | [14] 72.7% | [15] 42.5% | [16] 75.4% | [17] 21.4% | [18] 42.4% | [19] 65.2% | [20] 60.1%

O=C(Nc1ccc(Cl)c(Cl)c1)Nc1ccccc1O
inactive: [1] 118% | [2] 48.7% | [3] 114% | [4] 82.5% | [5] 101% | [6] 92.9% | [7] 75.5% | [8] 91.5% | [9] 78.2% | [10] 58.4% | [11] 78.5% | [12] 112% | [13] 67% | [14] 85.8% | [15] 85.7% | [16] 38.1% | [17] 74.5% | [18] 42.8% | [19] 70.4% | [20] 107%

CN(C)c1ccc(C(=C2C=CC(=[N+](C)C)C=C2)c2ccc(N(C)C)cc2)cc1
active: [1] -91.8% | [2] -10.4% | [3] -81.4% | [4] -56.5% | [5] -92.2% | [6] -74.1% | [7] -55.2% | [8] -70.6% | [9] -62.7% | [10] -80.2% | [11] -19.3% | [12] -19.7% | [13] -49.7% | [14] -75.5% | [15] -87.9% | [16] -31.3% | [17] -98.8% | [18] -54% | [19] -70.2% | [20] -79.6%

CCCCCCCCCCCCCCCCCC1=NCCCN1CCO
inactive: [1] 108% | [2] 100% | [3] 97.4% | [4] 87.8% | [5] 124% | [6] 98.9% | [7] 96% | [8] 103% | [9] 96.1% | [10] 99.7% | [11] 94% | [12] 101% | [13] 105% | [14] 101% | [15] 98.2% | [16] 95.9% | [17] 103% | [18] 111% | [19] 96.4% | [20] 108%

O=C(/C=C/C(Cl)(Cl)Cl)Nc1ccc(Cl)cc1
inactive: [1] 97.7% | [2] 65.7% | [3] 121% | [4] 113% | [5] 87% | [6] 112% | [7] 115% | [8] 103% | [9] 102% | [10] 105% | [11] 88.3% | [12] 94.7% | [13] 110% | [14] 103% | [15] 100% | [16] 104% | [17] 90.8% | [18] 98.5%
active: [19] -69.8%

O=C(NOC(=O)c1ccccc1)c1ccccc1
inactive: [1] 112% | [2] 40.8% | [3] 109% | [4] 111% | [5] 110% | [6] 101% | [7] 112% | [8] 102% | [9] 124% | [10] 104% | [11] 101% | [12] 110% | [13] 108% | [14] 109% | [15] 105% | [16] 90.2% | [17] 105% | [18] 109% | [19] 100% | [20] 119%

CCCN(CCC)C(=O)c1ccc(C)cc1
inactive: [1] 109% | [2] 109% | [3] 100% | [4] 108% | [5] 113% | [6] 100% | [7] 91.9% | [8] 101% | [9] 91.3% | [10] 95.2% | [11] 100% | [12] 96% | [13] 105% | [14] 98.2% | [15] 85.5% | [16] 86.5% | [17] 92.2% | [18] 97.2% | [19] 95.4% | [20] 105%
